From PubChem
Shown are actives, neighbours in structure and some others; about 2.4% of the full set was active somewhere.
Hsp90 Hop PPI = changes Hsp90-Hop TPR2A binding signal, up or down; Potency, µM (titrated, usually from 57 µM); 71,000 tested, 0.44% active; AlphaScreen TPR2A-His6 binding biotin-Hsp90 C-terminal peptide; active means well fitted curve in either direction with a large enough effect; inconclusive means small, poorly fitted or top-dose-only effect, or another doubt
ALOX15B inhib = 15-hLO-2 (ALOX15B) enzyme inhibition; purified 15hLO-2, xylenol orange hydroperoxide absorbance; AID 881; Potency, µM (series often up to 57.1 µM), actives largely listed as inhibitors; O15296; 110,000 tested, 0.56% active; further: nearly all actives have a fitted effect of over 60% in size
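Enzyme 50 nM, AA 45 uM, 25 mM Hepes pH 7.5 + 0.01% Triton X-100; cpd preinc 15 min RT, rxn 90 min RT; stop/detect with 200 uM XO + 300 uM Fe(II) in 50 mM H2SO4, 30 min; A573/A405.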
ALOX15 inhib = blocks human 15-lipoxygenase activity. 74,000 tested, 1.4% active. P16050. Potency, µM (doses to about 57.1 µM), usual class: inhibitors. purified 15hLO-1, xylenol orange hydroperoxide absorbance; further: nearly all actives have a fitted effect of over 55% in size
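40 nM 15hLO-1 + cpd, 15 min RT; start w/ 50 uM AA (final), 6 min RT; stop/detect w/ 200 uM XO + 300 uM Fe(II) in 50 mM H2SO4, 30 min; A573/A405. Buffer 25 mM Hepes pH 7.5, 0.01% Triton X-100. No-enzyme wells as negative control.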
Casp7 inh = caspase-7 (human) inhibition, allosteric or competitive | P55210 | recombinant caspase-7, Ac-DEVD-AFC fluorescence rate | Potency, µM (highest dose often 57.5 µM), usual class: inhibitors | 75,000 tested, 0.02% active; active means well fitted inhibition curve with a large enough effect in the main read-out, with a control signal flat, not every such curve was filed as active; inconclusive means small, poorly fitted or top-dose-only effect, or a change in a side signal
Tau fil binding = binders of human tau filaments; P10636; recombinant tau filaments, thioflavin S fluorescence, 15 h; filaments grown with octadecylsulfate alongside compound; Potency, µM (top dose mostly 57.1 µM); 71,000 tested, 2% active; AID 596;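 further: actives lower thioflavin S fluorescence by blocking filaments or displacing dye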
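Assay mix: 1 uM His-tagged tau, 30 uM sodium octadecylsulfate, thioflavine S dye in HEPES/NaCl/DTT buffer. Compound is added prior to the inducer. Fluorescence after 15 h at 37 C.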
Casp1 inh = allosteric or competitive inhibitors of human caspase-1. P29466. Caspase-1 enzyme, Ac-WEHD-AFC fluorogenic rate. Potency, µM (top dose mostly 57.5 µM), hits mostly inhibitors. 75,000 tested, 0.03% active. AID 900
Each line names hits and unclear results; the compound was inactive in the other large screens. Unless noted, the call rests on the fitted dose curve; in most records, active means well fitted curve in the direction sought with a large enough effect; inconclusive means small, poorly fitted or top-dose-only effect, or another doubt; inactive means no such curve, though single readings can be large; an effect the other way counts as inactive or inconclusive.

CC1C(c2ccccc2)N(C)C(c2ccccc2)CC1(O)c1ccccc1 (stereo not drawn)	none (no result: Hsp90 Hop PPI, ALOX15 inhib, Casp7 inh, Tau fil binding, Casp1 inh)
COc1cccc(Nc2ncc3ncc(=O)n(Cc4cccs4)c3n2)c1	Casp7 inh inconclusive (no result: Casp1 inh)
CN1CCN(CCNC(=O)c2cc3c(=O)n(C)c4ccccc4c3n2C)CC1	none
CCCCSc1nc2sc3c(c2c(=O)[nH]1)CCC3	none (no result: Hsp90 Hop PPI, ALOX15 inhib, Casp7 inh, Tau fil binding, Casp1 inh)
Cc1noc(C)c1COC(=O)[C@H](C)NS(=O)(=O)c1ccc(Cl)c(Cl)c1	none (no result: Hsp90 Hop PPI, ALOX15 inhib, Casp7 inh, Tau fil binding, Casp1 inh)
O=C(c1ccncc1)c1ccc(Br)cc1	none
[O-][N+]1=c2ccc(Nc3ccccc3)cc2=NC12CCCCC2	Hsp90 Hop PPI inconclusive, ALOX15 inhib 3.16µM, Tau fil binding 12.6µM
CCC(=O)O[C@@]1(C(=O)SCF)[C@@H](C)C[C@H]2[C@@H]3C[C@@H](F)C4=CC(=O)C=C[C@@]4(C)[C@]3(F)[C@@H](O)C[C@]21C	none
O=c1[nH]c(SCc2ccc(Cl)cc2)nc2c1CCC2	none
CCN(CC)[C@@H](C)CN1c2ccccc2Sc2ccccc21	ALOX15B inhib 12.6µM, ALOX15 inhib 12.6µM, Tau fil binding inconclusive
Cc1ccc(N2C(=O)[C@@H]3[C@H](C2=O)C2c4ccccc4C=CN2[C@@H]3C(=O)c2ccco2)c(C)c1 (stereo partly drawn)	Casp7 inh inconclusive, Casp1 inh 13µM
CCOc1ccc(N(CC(=O)N/N=C/c2cc([N+](=O)[O-])ccc2Cl)S(C)(=O)=O)cc1	none (no result: Hsp90 Hop PPI, ALOX15 inhib, Casp7 inh, Tau fil binding, Casp1 inh)
O=C1CC(c2ccc(O)c(O)c2)Oc2cc(O)cc(O)c21 (stereo not drawn)	ALOX15B inhib inconclusive, ALOX15 inhib 10µM (no result: Hsp90 Hop PPI, Tau fil binding)
C=C(C)CN1C(=O)c2ccccc2C1=O	none (no result: Hsp90 Hop PPI, ALOX15 inhib, Casp7 inh, Tau fil binding, Casp1 inh)
O=C(Nc1ccccc1C(=O)Nc1ccccc1C(=O)NCc1ccco1)c1ccco1	Hsp90 Hop PPI inconclusive
Oc1cccc(Nc2ccccc2)c1	none
O=C(Nc1cccc(Br)c1)c1ccn[nH]1	ALOX15 inhib 10µM
COc1ccc(NC(=O)Nc2ccc3nccnc3c2)cc1	Tau fil binding 3.2µM
COc1ccc(-c2coc3cc(O)ccc3c2=O)c(OC)c1O	none (no result: Hsp90 Hop PPI, Tau fil binding)
Cc1cccn2c(=O)c3cc(C(=O)NC4CCCC4)c(=N)n(C4CCCC4)c3nc12	Casp7 inh inconclusive, Tau fil binding 0.398µM (no result: Casp1 inh)
CN(C)C=NC(=O)/C(C#N)=C1\CCc2ccccc2N1	ALOX15 inhib 7.9µM
COc1ccc(NC(=O)c2cc(-c3ccc(C)o3)nc3ccccc23)cc1OC	ALOX15B inhib inconclusive, ALOX15 inhib 31.6µM
CCOc1ccc(S(=O)(=O)N(CC(=O)N/N=C/c2ccc(-c3ccc([N+](=O)[O-])cc3)o2)c2ccccc2)cc1	ALOX15B inhib 13µM (no result: Hsp90 Hop PPI, ALOX15 inhib, Casp7 inh, Tau fil binding, Casp1 inh)
COc1ccc(-c2oc3ccccc3c(=O)c2O)cc1	ALOX15B inhib inconclusive (no result: Hsp90 Hop PPI, Tau fil binding)
Cc1ccc(NC(=O)Cn2cccc2)cc1C	none
COc1ccc2c(c1)Sc1ccccc1N2CCN(C)C	Hsp90 Hop PPI inconclusive, Tau fil binding 15.8µM
CC(=O)c1ccc2c(c1)N(CCCN(C)C)c1ccccc1S2	Tau fil binding 3.16µM
CCOC(=O)N1CCC(NC(=O)C(CC(C)C)NC(=O)C2CCCCC2)CC1 (stereo not drawn)	ALOX15 inhib 16µM
CCOc1ccc(OCC(=O)c2c(O)c3ccccc3oc2=O)cc1	Hsp90 Hop PPI inconclusive, ALOX15B inhib inconclusive, ALOX15 inhib 15.8µM
COc1cccc(Nc2ncc3nc(-c4cc(F)cc(F)c4)c(=O)n(CCC#N)c3n2)c1	Casp7 inh inconclusive, Tau fil binding 0.794µM (no result: Casp1 inh)
O=c1c(-c2ccc(F)cc2)nc2cnc(Oc3ccccc3)nc2n1C[C@H]1CCCO1	Casp7 inh inconclusive, Tau fil binding 20µM, Casp1 inh inconclusive
Cc1noc(C)c1COC(=O)Cc1ccc(Cl)c(Cl)c1	Hsp90 Hop PPI inconclusive, ALOX15 inhib 25µM
COc1ccc([C@H]2Sc3ccccc3N(CCN(C)C)C(=O)[C@H]2OC(C)=O)cc1	Hsp90 Hop PPI inconclusive
COc1ccc(NC(=O)Nc2ccc(OC)cc2)cc1	none (no result: Hsp90 Hop PPI, ALOX15 inhib, Casp7 inh, Tau fil binding, Casp1 inh)
COc1cccc(Nc2ncc3nc(-c4ccccc4)c(=O)n(C[C@H]4CCCO4)c3n2)c1	Hsp90 Hop PPI 12.6µM, Casp7 inh inconclusive (no result: Casp1 inh)
